Abeta rescue: compounds reversing amyloid beta toxicity in yeast. yeast expressing A-beta42, growth rescue, OD600, 48 h; response scale: 0% DMSO, 100% iron-clioquinol control. Potency, µM (series often up to 46.1 µM), actives largely listed as activators. hit rate 0.063% among 410,000; also: nearly all actives have a fitted effect of over 55% in size
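Growth rescue measured by 600 nm absorbance after 48 h yeast culture at 30 C with compound. Values normalized between DMSO and an equimolar ferric chloride plus clioquinol control.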
FUS suppressor: FUS proteinopathy suppression in yeast; S. cerevisiae FUS-expressing, growth rescue, OD600, 24 h; hit rate 0.24% among 390,000; Potency, µM (series often up to 76.6 µM), hits mostly activators; AID 1347120; also: nearly all actives have a fitted effect of over 55% in size
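Steps: raffinose overnight preculture; dilution to OD 0.005 in 2% galactose minimal medium; compound addition (concentration series); 24hr at 30C, 99% humidity; absorbance read at 600 nm.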
TDP43 rescue: TDP-43 toxicity inhibition in yeast | TDP-43 expressing yeast growth rescue, BacTiter-Glo, 24 h | Potency, µM (doses to about 46.1 µM), most hits filed as activators | hit rate 1.8% among 410,000; also: nearly all actives have a fitted effect of over 50% in size
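Luminescence from BacTiter-Glo reports growth of TDP-43-expressing yeast after 24 hr at 30 deg C with compound. Cells were raffinose-pregrown to mid-log, then seeded in galactose medium at OD600=0.02.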
aSyn yeast inh: inhibitors of alpha-synuclein toxicity in yeast; Yeast expressing alpha-synuclein, growth rescue, BacTiter-Glo, 24 h; Potency, µM (highest dose often 46.1 µM), usual class: activators; hit rate 0.14% among 370,000; AID 652106; also: nearly all actives have a fitted effect of over 65% in size
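Screening used galactose-induced yeast with toxic alpha-synuclein levels, exposed to compound for 24 hr at 30 deg C. Cell growth, read with BacTiter-Glo luminescence, gave the measured signal.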
Large screens that a line does not name were inactive; ! = a repeat was not active. Shown are actives, neighbours in structure and some others; about 2.1% of the full set was active somewhere. Calls follow the shape of the dose curve; as a rule, active = well fitted curve in the direction sought with a large enough effect; inconclusive = small, poorly fitted or top-dose-only effect, or another doubt; inactive = no such curve, though single readings can be large; an effect the other way counts as inactive or inconclusive.

Cc1ccccc1OCCCn1c(CCNC(=O)C2CCCCC2)nc2ccccc21	none
CCOc1ccc(CNC(=O)c2cc3cc(S(=O)(=O)N4CCCCC4)ccc3n2C)cc1	FUS suppressor inconclusive (no result: aSyn yeast inh)
CCOC(=O)CC1(C)NC(=O)c2c(C)sc(C(=O)OCC)c2N1 (stereo unspecified)	none (no result: FUS suppressor)
CCC1COCCS(=O)(=O)N1Cc1cccc(Cl)c1 (stereo unspecified)	TDP43 rescue inconclusive
C/C(=N/NC(=O)c1ccc(C(C)(C)C)cc1)c1ccccn1	TDP43 rescue 14µM, aSyn yeast inh inconclusive
c1ccc(-c2nnc3sc(C4CCCCC4)nn23)cc1	none (no result: Abeta rescue, TDP43 rescue, aSyn yeast inh)
CCCOc1ccc(N2CC(C(=O)Nc3cccc(Cl)c3Cl)CC2=O)cc1 (stereo unspecified)	none (no result: aSyn yeast inh)
CN=c1scc(-c2cccs2)n1/N=C/c1ccc(O)c(O)c1O	FUS suppressor 31.6µM
O=[N+]([O-])c1ccc(CNc2ccc(Cl)cc2)s1	Abeta rescue inconclusive, TDP43 rescue inconclusive
Fc1cccc(Cl)c1CSc1nnc2ccccn12	none
CCNC(=O)c1cccc(NC(=O)c2cc(C3CC3)nc3c2cnn3C(C)C)c1	none
Cc1ccc(S(=O)(=O)NCC(=O)N(CC(=O)NC2CCCC2)c2ccc3c(c2)OCCO3)cc1	TDP43 rescue inconclusive (no result: FUS suppressor)
CCN(CC(=O)Nc1ccc2c(c1)OCCO2)Cc1nc2cc(Cl)ccc2c(=O)[nH]1	none (no result: FUS suppressor)
CS(=O)c1ccccc1-c1nc(-c2ccc(Cl)cc2)no1 (stereo unspecified)	none
Fc1cccc(Cn2ccc(-c3ccc4c(c3)OCO4)n2)c1	TDP43 rescue 12.6µM
O=[N+]([O-])c1ccc(S(=O)(=O)N2CCN(C3CCN(Cc4ccccc4)CC3)CC2)cc1	none
CC(Sc1ncnc2sc(-c3ccccc3)cc12)C(=O)N1CCNC1=O (stereo unspecified)	none
CC(C)(C)c1ccc(C(=O)Nc2ccc(CC(=O)O)cc2)o1	none
COc1ccc(NC(=O)c2cc(-c3cc(F)ccc3OC)n[nH]2)cn1	TDP43 rescue 20µM
CCC(=O)N1N=C(c2ccc(C)o2)CC1c1ccc(Br)cc1 (stereo unspecified)	TDP43 rescue 17.8µM (no result: FUS suppressor)
O=C(CS(=O)c1ccc(C(F)(F)F)cc1[N+](=O)[O-])Oc1ccccc1 (stereo unspecified)	TDP43 rescue 22.4µM
CC(C)Oc1ccc(C(=O)Nc2ccc(C(F)(F)F)n(C)c2=O)cc1	none
O=C(Nc1cc(C(=O)N2CCN(c3ccccc3)CC2)ccc1Cl)c1cccs1	TDP43 rescue 12.6µM (no result: FUS suppressor)
Cc1cc(C(=O)C(C)Sc2cccc[n+]2[O-])c(C)n1-c1ccc(Cl)cc1 (stereo unspecified)	TDP43 rescue inconclusive, aSyn yeast inh 2.82µM
CC(=O)n1cc([C@H]2C=C(C(=O)NCc3ccccc3)O[C@@H](OCc3ccc(CO)cc3)C2)c2ccccc21	FUS suppressor 25µM
Cc1ccc(Nc2c3c(nc4nncn24)CCC3)cc1C	TDP43 rescue inconclusive (no result: aSyn yeast inh)
CC(Cc1cccs1)NC(=O)Nc1ccccc1 (stereo unspecified)	none
COC(=O)[C@]12C[C@H](CC(=O)N3CCN(C(=O)C4CC4)CC3)C(=O)N(Cc3ccc(Cl)cc3Cl)C1=C[C@H](C1CCCC1)O[C@@H]2C	FUS suppressor 32µM (no result: Abeta rescue, TDP43 rescue, aSyn yeast inh)
O=C(NC1CCCCC1)c1ccc(-c2ccccc2[N+](=O)[O-])o1	none
COC(=O)[C@]12C[C@H](CC(=O)NCc3cccc4ccccc34)C(=O)N(Cc3cccc4ccccc34)C1=C[C@H](COCc1ccccc1)O[C@@H]2C	none (no result: Abeta rescue, TDP43 rescue, aSyn yeast inh)
O=C(/C=C/c1cccc([N+](=O)[O-])c1)NCc1ccccc1	none
CCCS(=O)(=O)N1CC(=O)N(c2ccc(C)cc2)C(C)(C(=O)NC2CCCCCC2)C1 (stereo unspecified)	none (no result: aSyn yeast inh)
Cn1c(-c2ccccc2)c(C(=O)CCl)c2ccccc21	TDP43 rescue 18µM
COc1ccc(C=O)cc1COc1ccc([N+](=O)[O-])c(C)c1	TDP43 rescue inconclusive
C=C(c1ccc2nc(NC(=O)OC)[nH]c2c1)c1cccs1	TDP43 rescue 20µM (no result: FUS suppressor)
CN(C)c1nc(Cl)nc(N(C#N)CCOc2ccccc2)n1	TDP43 rescue 11µM
COc1ccc(-c2csc(C(O)c3ccc(F)c(OC)c3)n2)cn1 (stereo unspecified)	TDP43 rescue 35.5µM
Cc1c(NC(=O)/C(C#N)=C/c2ccc(-c3ccc(Cl)cc3)o2)c(=O)n(-c2ccccc2)n1C	FUS suppressor inconclusive, TDP43 rescue 31.6µM
Nc1nc(Nc2ccccc2Cl)cc(=O)[nH]1	none
CCC(C)(C)n1nnnc1C(c1cc2cc(C)cc(C)c2[nH]c1=O)N1CCCC1 (stereo unspecified)	FUS suppressor 25µM
O=[N+]([O-])c1ccc(CNc2cccc(Cl)c2)s1	TDP43 rescue 17.8µM, aSyn yeast inh inconclusive
O=C(NC(=S)Nc1cccc([N+](=O)[O-])c1)C1CCCC1	Abeta rescue inconclusive, TDP43 rescue 13µM
O=C1c2ccccc2C(=O)c2c(Nc3ccc(CCO)cc3)ccc(O)c21	none
CC1CC1C(=O)Nc1nc(-c2ccccc2)cs1 (stereo unspecified)	TDP43 rescue 18µM

Bioassay records deposited in PubChem by National Center for Advancing Translational Sciences (NCATS).
